Test results reported in PubChem BioAssay (EPA / NIEHS).
Records with an inconclusive call do not appear. Calls of active or inactive are those of the source. How the source made its calls, unless noted: active means hit-call score of the fitted dose curve at least 0.9, where 1 is the maximum; inconclusive means response in the unintended direction; inactive means score below 0.9.

Experiments:
[1] = read-out: xenobiotic metabolism (CYP2C9), CYP2C9 (gene 1559); test: CLD_CYP2C9_48hr: CellzDirect (CLD) Gene Expression Assay for xenobiotic metabolism (CYP1A2) at 48 hours (AID 2283701; active means hit-call score of the fitted dose curve at least 0.9, where 1 is the maximum; inactive means score below 0.9)
How it was run: (§1)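 Primary human hepatocytes (two donor preparations) dosed daily for two days with test chemicals, 0.2% DMSO vehicle; harvested at 48 h. mRNA induction quantified by qNPA chemiluminescence, fitted for gain of signal against DMSO baseline; cytotoxicity annotated from phase-contrast morphology.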

[2] = read-out: xenobiotic metabolism (CYP1A2), CYP1A2 (gene 1544); test: CLD_CYP1A2_48hr: CellzDirect (CLD) Gene Expression Assay for xenobiotic metabolism (CYP1A2) at 48 hours (AID 2283703)
How it was run: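 Primary human hepatocytes from two donor preparations were dosed daily for two days at multiple concentrations in 0.2% DMSO vehicle. CYP1A2 mRNA was measured at 48 hours by chemiluminescent quantitative nuclease protection assay, with gain of signal fitted versus DMSO and cytotoxicity annotated from morphology.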

[3] = read-out: alkyl and aryl transferase (GSTA2), GSTA2 (gene 2939); test: CLD_GSTA2_48hr: CellzDirect (CLD) Gene Expression Assay for alkyl and aryl transferase (GSTA2) at 48 hours (AID 2283708);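 further: active means mRNA induction above DMSO vehicle baseline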
How it was run: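 Primary human hepatocytes dosed daily for two days (0.2% DMSO vehicle), harvested at 48 h. GSTA2 mRNA induction measured by quantitative nuclease protection assay with chemiluminescent imaging, fitted for gain of signal relative to DMSO.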

[4] = read-out: glucuronosyltransferase (UGT1A1), UGT1A1 (gene 54658); test: CLD_UGT1A1_48hr: CellzDirect (CLD) Gene Expression Assay for glucuronosyltransferase (UGT1A1) at 48 hours (AID 2283709);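 further: actives increase expression relative to DMSO so potency refers to induction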
How it was run: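 Human primary hepatocytes dosed daily for two days (0.2% DMSO vehicle), harvested at 48 h. UGT1A1 mRNA induction measured by quantitative nuclease protection assay with chemiluminescence; gain of signal versus DMSO; cytotoxicity flagged from morphology.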

[5] = read-out: sulfotransferase (SULT2A), SULT2A1 (gene 6822); test: CLD_SULT2A_48hr: CellzDirect (CLD) Gene Expression Assay for sulfotransferase (SULT2A) at 48 hours (AID 2283710);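 further: hits raise SULT2A1 transcript above the 0.2% DMSO vehicle baseline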
How it was run: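 Primary human hepatocytes (two donor preparations) dosed daily for two days with chemicals at multiple concentrations, vehicle 0.2% DMSO; SULT2A1 mRNA induction at 48 h by quantitative nuclease protection assay, chemiluminescent read-out, fitted for gain of signal versus DMSO.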

[6] = CLD_ACTIN_48hr: CellzDirect (CLD) Gene Expression Assay for Baseline Control (Actin) at 48 hours (AID 2283702)
How it was run: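 Primary human hepatocytes (two donor preparations) dosed daily for two days with ToxCast chemicals at multiple concentrations versus 0.2% DMSO vehicle; harvested at 48 h. Actin mRNA measured as a background control by quantitative nuclease protection assay with chemiluminescence.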

[7] = read-out: xenobiotic metabolism (CYP1A1), CYP1A1 (gene 1543); test: CLD_CYP1A1_48hr: CellzDirect (CLD) Gene Expression Assay for xenobiotic metabolism (CYP1A1) at 48 hours (AID 2283705)
How it was run: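 Primary human hepatocytes from two donors dosed daily for two days at multiple concentrations, 0.2% DMSO vehicle; CYP1A1 mRNA induction at 48 h by qNPA chemiluminescence. Cytotoxicity noted by phase-contrast morphology.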

[8] = read-out: Cytochrome P450 2C9 (Homo sapiens) (UniProt P11712); test: CLD_CYP2C9_48hr: CellzDirect (CLD) Gene Expression Assay for xenobiotic metabolism (CYP2C9) at 48 hours (AID 2283701)
How it was run: as §1

CCNc1nc(Cl)nc(NC(C)(C)C#N)n1
AC50 [1]: 0.0364 µM (active)

C[N+]1(C)CCCCC1
AC50 [1]: 0.0004 µM (active)

CCCCN(CC)c1c([N+](=O)[O-])cc(C(F)(F)F)cc1[N+](=O)[O-]
AC50 [2]: 5.9 µM (active)
outcome [3]: inactive
AC50 [4]: 7.05 µM (active)
outcome [5]: inactive

CSC1=N[C@@](C)(c2ccccc2)C(=O)N1Nc1ccccc1
outcome [6]: inactive
AC50 [7]: 20 µM (active)
outcome [4]: inactive

CCOP(=O)(SC(C)CC)N1CCSC1=O (stereo not given)
outcome [8]: inactive
AC50 [2]: 4.51 µM (active)
outcome [4]: inactive
outcome [5]: inactive

CCCOc1nn(C(=O)NS(=O)(=O)c2ccccc2C(=O)OC)c(=O)n1C
outcome [6]: inactive
outcome [2]: inactive
outcome [4]: inactive

CN(C)NC(=O)CCC(=O)O
outcome [2]: inactive
outcome [4]: inactive
outcome [5]: inactive

CN(C)[C@@H]1C(=O)C(C(N)=O)=C(O)[C@@]2(O)C(=O)C3=C(O)c4c(O)cccc4[C@@](C)(O)[C@H]3[C@H](O)[C@@H]12
outcome [2]: inactive
outcome [3]: inactive
outcome [5]: inactive

CCCSP(=O)(OCC)SCCC
outcome [8]: inactive
outcome [2]: inactive
outcome [4]: inactive
outcome [5]: inactive

CC(C1CC1)C(O)(Cn1cncn1)c1ccc(Cl)cc1 (stereo not given)
AC50 [1]: 0.0911 µM (active)
AC50 [2]: 5.01 µM (active)
outcome [7]: inactive
outcome [4]: inactive
outcome [5]: inactive

CNC(=O)ON=C(C)SC
outcome [6]: inactive
outcome [2]: inactive
outcome [4]: inactive
outcome [5]: inactive

Nc1c(Cl)cc([N+](=O)[O-])cc1Cl
AC50 [2]: 4.29 µM (active)
AC50 [7]: 4.01 µM (active)
outcome [3]: inactive
outcome [4]: inactive
outcome [5]: inactive

Cc1ccn2nc(S(=O)(=O)Nc3c(F)cccc3F)nc2n1
outcome [8]: inactive
outcome [2]: inactive
outcome [4]: inactive
outcome [5]: inactive

CCOC(=O)CC(SP(=O)(OC)OC)C(=O)OCC (stereo not given)
outcome [2]: inactive
outcome [3]: inactive
outcome [4]: inactive
outcome [5]: inactive

O=[N+]([O-])c1cc(C(F)(F)F)c(Cl)c([N+](=O)[O-])c1Nc1ncc(C(F)(F)F)cc1Cl
AC50 [2]: 0.499 µM (active)
AC50 [7]: 0.627 µM (active)
outcome [5]: inactive

FC(F)C(F)(F)OCC(Cn1cncn1)c1ccc(Cl)cc1Cl (stereo not given)
AC50 [2]: 1.27 µM (active)

CCCOCC(=Nc1ccc(Cl)cc1C(F)(F)F)n1ccnc1
outcome [6]: inactive
AC50 [2]: 0.687 µM (active)
outcome [4]: inactive

Cc1nn(-c2cc(NS(C)(=O)=O)c(Cl)cc2Cl)c(=O)n1C(F)F
outcome [6]: inactive
outcome [2]: inactive
outcome [7]: inactive
outcome [4]: inactive
outcome [5]: inactive

CSc1nc(NC(C)C)nc(NC(C)C)n1
outcome [8]: inactive
AC50 [2]: 1.64 µM (active)
outcome [4]: inactive
outcome [5]: inactive

COP(=O)(OC)C(O)C(Cl)(Cl)Cl (stereo not given)
outcome [6]: inactive
AC50 [4]: 0.0665 µM (active)

S=C1NCCN1
outcome [6]: inactive
outcome [4]: inactive

C#CCC1=C(C)C(OC(=O)C2C(C=C(C)C)C2(C)C)CC1=O (stereo not given)
outcome [8]: inactive
AC50 [2]: 20 µM (active)
AC50 [4]: 3.87 µM (active)
outcome [5]: inactive

CC1=NNC(=O)N(/N=C/c2cccnc2)C1
outcome [6]: inactive
AC50 [2]: 8.29 µM (active)
outcome [4]: inactive

CCCCSP(=O)(SCCCC)SCCCC
outcome [8]: inactive
AC50 [2]: 3.04 µM (active)
AC50 [4]: 20 µM (active)
AC50 [5]: 33.4 µM (active)

Nc1nc(N)nc(NC2CC2)n1
outcome [6]: inactive

N#CSCSC#N
outcome [6]: inactive
outcome [2]: inactive
outcome [5]: inactive

CCOP(=S)(OCC)SCCSCC
outcome [8]: inactive
AC50 [2]: 7.27 µM (active)
AC50 [4]: 4.17 µM (active)
outcome [5]: inactive

CC[C@H](C)[C@H]1O[C@]2(C=C[C@@H]1C)C[C@@H]1C[C@@H](C/C=C(\C)[C@@H](O[C@H]3C[C@H](OC)[C@@H](O[C@H]4C[C@H](OC)[C@@H](NC)[C@H](C)O4)[C@H](C)O3)[C@@H](C)/C=C/C=C3\CO[C@@H]4[C@H](O)C(C)=C[C@@H](C(=O)O1)[C@]34O)O2
outcome [6]: inactive
AC50 [5]: 2 µM (active)

CC(COc1ccc(Oc2ccccc2)cc1)Oc1ccccn1 (stereo not given)
outcome [8]: inactive
AC50 [4]: 4.89 µM (active)
outcome [5]: inactive

CC(Oc1cccc(Cl)c1)C(=O)O (stereo not given)
outcome [6]: inactive
outcome [2]: inactive
outcome [4]: inactive

COP(=O)(OC)OC(Br)C(Cl)(Cl)Br (stereo not given)
outcome [6]: inactive
outcome [2]: inactive
outcome [7]: inactive
outcome [3]: inactive
outcome [4]: inactive
outcome [5]: inactive

CC(C)[C@H](C(=O)O[C@H](C#N)c1cccc(Oc2ccccc2)c1)c1ccc(Cl)cc1
outcome [8]: inactive
AC50 [2]: 20 µM (active)
AC50 [4]: 7.47 µM (active)
outcome [5]: inactive

CC1(C(=O)Nc2ccc(O)c(Cl)c2Cl)CCCCC1
outcome [6]: inactive
outcome [4]: inactive

CCOC(=O)COc1cc(-c2nn(C)c(OC(F)F)c2Cl)c(F)cc1Cl
outcome [8]: inactive
outcome [2]: inactive
AC50 [4]: 6.18 µM (active)
outcome [5]: inactive

COP(=O)(NC(C)=O)SC (stereo not given)
outcome [8]: inactive
outcome [2]: inactive
outcome [4]: inactive
outcome [5]: inactive

CCc1cnc(C2=NC(C)(C(C)C)C(=O)N2)c(C(=O)O)c1 (stereo not given)
outcome [6]: inactive
outcome [2]: inactive
outcome [7]: inactive
outcome [3]: inactive
outcome [4]: inactive
outcome [5]: inactive

CNC(=O)Oc1cccc2c1OC(C)(C)O2
outcome [6]: inactive
outcome [2]: inactive
outcome [3]: inactive
outcome [4]: inactive

CCC(CC)Nc1c([N+](=O)[O-])cc(C)c(C)c1[N+](=O)[O-]
outcome [6]: inactive
AC50 [2]: 9.85 µM (active)
outcome [7]: inactive
outcome [4]: inactive
outcome [5]: inactive
